The list is not random: actives were taken first. Their share in the collection is about 3.5%.
MITF inh: blocks human microphthalmia-associated transcription factor | O75030 | AlphaScreen MITF homodimerization, bead proximity signal | hit rate 0.91% among 650,000 | inhibition, % at 2.6 µM; in the data active = inhibition above about 50%;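 note: 0% = vehicle wells with protein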
GPR151 ag: activators of human GPR151 | PathHunter beta-arrestin GPR151 cells, luminescence | hit rate 1% among 650,000 | Q8TDV0 | activation, % at 11.2 µM; in the data active = activation above about 4.9%;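 note: 0% = median of compound wells and 100% = cells with positive control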
TEAD-YAP inh: TEAD-YAP interaction inhibition | HEK-TIYL cells, TEAD-Gal4/YAP UAS-luciferase luminescence | inhibition, % at 9.12 µM | hit rate 1.4% among 640,000 | AID 1259422; in the data active = inhibition above about 32%;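 note: 0% = median of test compound wells and 100% = reference inhibitor wells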
FBW7 act: activators of human E3 ligase FBW7; Q969H0; AlphaScreen FBW7–phospho-cyclin E peptide binding, activator screen; normalized activity (activation), % at 26.1 µM; hit rate 0.13% among 650,000; AID 1259310; in the data active = normalized activity above about 1.9%;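 note: purified mutant Fbw7 with reduced substrate affinity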
Target sequence (Q969H0 whole entry, looked up): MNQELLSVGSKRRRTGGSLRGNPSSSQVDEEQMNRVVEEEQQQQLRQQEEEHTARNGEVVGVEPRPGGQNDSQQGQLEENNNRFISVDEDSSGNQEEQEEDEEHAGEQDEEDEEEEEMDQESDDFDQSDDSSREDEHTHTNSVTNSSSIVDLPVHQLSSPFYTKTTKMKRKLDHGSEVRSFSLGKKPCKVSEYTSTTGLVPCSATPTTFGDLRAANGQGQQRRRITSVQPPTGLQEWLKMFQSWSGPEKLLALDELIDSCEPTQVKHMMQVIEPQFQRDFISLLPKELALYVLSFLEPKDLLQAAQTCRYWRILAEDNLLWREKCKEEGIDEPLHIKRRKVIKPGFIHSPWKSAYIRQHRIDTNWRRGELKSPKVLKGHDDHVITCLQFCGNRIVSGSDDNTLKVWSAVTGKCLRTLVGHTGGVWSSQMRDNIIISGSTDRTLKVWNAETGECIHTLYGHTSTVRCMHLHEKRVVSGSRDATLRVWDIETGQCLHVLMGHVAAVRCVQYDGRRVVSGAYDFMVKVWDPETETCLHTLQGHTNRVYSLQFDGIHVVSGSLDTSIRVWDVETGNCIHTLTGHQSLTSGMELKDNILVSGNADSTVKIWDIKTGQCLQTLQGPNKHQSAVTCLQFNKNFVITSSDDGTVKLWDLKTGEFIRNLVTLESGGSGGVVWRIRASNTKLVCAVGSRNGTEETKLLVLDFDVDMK
MITF confirm: confirmation of human MITF inhibitors. shares compounds with MITF inh. inhibition, % at 2.6 µM. hit rate 16% among 4,700. AlphaScreen MITF homodimerization, biotin/His-MITF beads;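 active = inhibition above a cutoff derived from the DMSO control wells, cut at about 28% in these data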;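 note: 0% = MITF dimer wells with DMSO only; inhibitors lower the bead chemiluminescence by keeping MITF from dimerizing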
AS interf DR: counter-screen: compounds optically interfering with AlphaScreen; hit rate 6% among 480; AID 1259373; IC50, µM; shares compounds with MITF inh; AlphaScreen optical interference counterscreen, cell-free; call rule not given here
AS interf ctr: counter-screen: compounds optically interfering with AlphaScreen | shares compounds with MITF inh | LysRS AlphaScreen counterscreen, signal interference, triplicate | inhibition, % at 2.6 µM | hit rate 7.6% among 4,700 | AID 1259376;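 active = inhibition above a cutoff derived from the DMSO control wells, cut at about 30% in these data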
Numbers without * were called inactive.

How did CCSCCOC(=O)C1=C(C)NC2=C(C(=O)CC(c3cccs3)C2)C1c1ccc(F)cc1 (stereo not drawn) do in these assays?
MITF inh: -4.6; GPR151 ag: -1.1; TEAD-YAP inh: 11.2; FBW7 act: 0.8

How did O=C(NC1CCN(Cc2ccccc2)CC1)c1ccc2nc(-c3cccs3)sc2c1 do in these assays?
MITF inh: 52.2*; GPR151 ag: 1.4; TEAD-YAP inh: -1.1; FBW7 act: -0.1; MITF confirm: 59.5*; AS interf DR: >6.38; AS interf ctr: 1.0

Results for COc1ccc([N+](=O)[O-])cc1N=Cc1cccc([N+](=O)[O-])c1 ?
MITF inh: 3.7; GPR151 ag: -1.3; TEAD-YAP inh: -3.3; FBW7 act: 0.0

What do the screens show for `CN(CCc1ccccn1)Cc1ccc2c(c1)CN(Cc1cccc3nccnc13)CCO2`?
MITF inh: 1.2; GPR151 ag: 0.5; TEAD-YAP inh: 11.6; FBW7 act: 0.0

Results for CN(C)C(CNCC(=O)N1CCc2ccccc21)c1ccco1 (stereo not drawn) ?
MITF inh: 62.2*; GPR151 ag: -1.2; TEAD-YAP inh: -9.7; FBW7 act: -0.4; MITF confirm: 1.8; AS interf ctr: 9.5

What do the screens show for `Cc1cc(OS(=O)(=O)c2ccc(F)cc2)c(C)cc1CN1CCOCC1`?
MITF inh: -5.5; GPR151 ag: -1.1; TEAD-YAP inh: 8.6; FBW7 act: -0.1

How did CCOc1ccc2[nH]c(=O)c(CN(CCOC)C(=O)Nc3ccc(SC)cc3)cc2c1 do in these assays?
MITF inh: 1.9; GPR151 ag: -1.1; TEAD-YAP inh: -35.7; FBW7 act: -0.2

How did Cc1ccc(CN2CCN(CC3CC4C=CC3C4)CC2)cc1 (stereo not drawn) do in these assays?
MITF inh: 74.2*; GPR151 ag: 0.1; TEAD-YAP inh: 4.7; FBW7 act: 0.0; MITF confirm: -5.5; AS interf ctr: -1.8

What do the screens show for `O=C(CCl)N(CC1CCCO1)C1CCS(=O)(=O)C1` (stereo not drawn)?
MITF inh: -16.1; GPR151 ag: -1.5; TEAD-YAP inh: 5.6; FBW7 act: 0.2

How did O=C(Cc1ccc2c(=O)c(Oc3ccc(F)cc3)coc2c1)Nc1ccc(F)cc1 do in these assays?
MITF inh: -0.8; GPR151 ag: 1.3; TEAD-YAP inh: -10.6; FBW7 act: 0.7

What do the screens show for `COc1ccc(Br)cc1CN1CCN(C(=O)c2ccccc2F)CC1`?
MITF inh: 64.5*; GPR151 ag: -2.6; TEAD-YAP inh: -3.0; FBW7 act: 1.0; MITF confirm: 5.0; AS interf ctr: 14.9

How did Nc1nc(CSc2nnc(-c3cccc(F)c3)n2-c2ccccc2)nc(N2CCOCC2)n1 do in these assays?
MITF inh: 51.1*; GPR151 ag: -0.9; TEAD-YAP inh: -8.9; FBW7 act: -0.1; MITF confirm: 7.5; AS interf ctr: 7.3

What do the screens show for `COc1ccc(CC(=O)N/N=C/c2ccc(-c3ccc([N+](=O)[O-])cc3)o2)cc1`?
MITF inh: -6.8; GPR151 ag: -0.8; TEAD-YAP inh: 10.1; FBW7 act: 0.1

Results for CCOC(=O)c1c(Nc2ccccc2N)cc(C)nc1C ?
MITF inh: 68.3*; GPR151 ag: 0.4; TEAD-YAP inh: -6.4; FBW7 act: 0.1; MITF confirm: -3.2; AS interf ctr: 5.2

Results for Cn1cc(CN[C@H]2C[C@H]3C(=O)N[C@@H](CO)C(=O)N3C2)c(-c2ccccc2)n1 ?
MITF inh: -9.0; GPR151 ag: 0.8; TEAD-YAP inh: -5.7; FBW7 act: 0.0

What do the screens show for `CCc1cc(OCCCN2CCN(CC)CC2)ccc1Cl`?
MITF inh: 67.3*; GPR151 ag: -0.3; TEAD-YAP inh: 6.6; FBW7 act: -0.2; MITF confirm: 16.4; AS interf ctr: 16.2

How did O=C(CCCCC1SCC2NC(=O)NC21)NC1(c2ccc3c(c2)OCO3)CCCC1 (stereo not drawn) do in these assays?
MITF inh: 113.1*; GPR151 ag: 1.1; TEAD-YAP inh: -7.2; FBW7 act: -1.5; MITF confirm: 101.7*; AS interf DR: inactive; AS interf ctr: 18.1

What do the screens show for `CC(=O)Nc1ccc(OS(=O)(=O)c2ccccc2[N+](=O)[O-])cc1`?
MITF inh: 55.9*; GPR151 ag: -0.5; TEAD-YAP inh: -22.7; FBW7 act: -0.2; MITF confirm: -7.8; AS interf ctr: -1.8

How did O=C(CCCn1c(SCC(=O)NC2CCCC2)nc2ccccc2c1=O)NCCCN1CCOCC1 do in these assays?
MITF inh: 56.8*; GPR151 ag: -0.4; TEAD-YAP inh: -5.4; FBW7 act: 0.5; MITF confirm: -15.6; AS interf ctr: -7.5

Results for CC(C(=O)N1CCCCC1)N(C)CC(=O)Nc1cccc(F)c1 (stereo not drawn) ?
MITF inh: 64.1*; GPR151 ag: 1.5; TEAD-YAP inh: 8.1; FBW7 act: 0.6; MITF confirm: 11.5; AS interf ctr: 7.5

How did CCc1ccc(NC(=O)Cn2c(=O)oc3cc(S(=O)(=O)N4CCCCC4)ccc32)cc1 do in these assays?
MITF inh: 14.7; GPR151 ag: 1.7; TEAD-YAP inh: 10.0; FBW7 act: -0.1

Results for S=C(NC1CCCCC1)N1CCN(Cc2ccco2)CC1 ?
MITF inh: -20.9; GPR151 ag: 2.7; TEAD-YAP inh: -15.9; FBW7 act: 0.5

How did CCCS(=O)(=O)N1CCN(Cc2nc3ccccc3[nH]2)CC1 do in these assays?
MITF inh: 67.0*; GPR151 ag: -1.1; TEAD-YAP inh: -6.8; FBW7 act: -0.4; MITF confirm: 7.1; AS interf ctr: 20.2

Results for Clc1ccc(-n2nnnc2-c2ccc3ccccc3n2)cc1 ?
MITF inh: 7.6; GPR151 ag: -3.1; TEAD-YAP inh: -11.1; FBW7 act: 0.1

What do the screens show for `CS(=O)(=O)N1CCN(CC(=O)c2ccco2)CC1`?
MITF inh: 56.8*; GPR151 ag: 2.3; TEAD-YAP inh: 5.4; FBW7 act: 0.0; MITF confirm: 14.1; AS interf ctr: 11.9

Results for CCOC(=O)c1[nH]c(C)c(C(=O)c2ccccc2Cl)c1C ?
MITF inh: 9.0; GPR151 ag: 0.9; TEAD-YAP inh: 22.1; FBW7 act: 0.1

Results for Nc1nc(Nc2ccc(-n3ccnc3)cc2)cc(Nc2ccc3c(c2)OCO3)n1 ?
MITF inh: 2.4; GPR151 ag: 0.4; TEAD-YAP inh: -21.8; FBW7 act: 0.1

Results for CCn1c(SCC(=O)c2ccccc2)nnc1-c1ccccn1 ?
MITF inh: 6.2; GPR151 ag: 0.0; TEAD-YAP inh: -58.3; FBW7 act: -0.5

What do the screens show for `Cc1cccc(Nc2nnc(SCC(=O)Nc3sc4c(c3C(N)=O)CCC4)s2)c1`?
MITF inh: -1.9; GPR151 ag: -0.7; TEAD-YAP inh: -11.7; FBW7 act: 0.1

How did CC(=O)NC(c1ccc(C)cc1)c1cc(Cl)c2cccnc2c1O (stereo not drawn) do in these assays?
MITF inh: 28.2; GPR151 ag: 0.4; TEAD-YAP inh: 28.0; FBW7 act: -0.4

Results for CCN1CCN(C/C=C/c2ccccc2[N+](=O)[O-])CC1 ?
MITF inh: 60.1*; GPR151 ag: -0.2; TEAD-YAP inh: 9.5; FBW7 act: 0.1; MITF confirm: -0.8; AS interf ctr: 2.3
